Laboratory results as given in paper PMC8769072, “Proteome‐scale mapping of binding sites in the unstructured regions of the human proteome” (Molecular Systems Biology, 2022).

biological target: EPS15 121-215, P42566
Sequence (P42566 121-215): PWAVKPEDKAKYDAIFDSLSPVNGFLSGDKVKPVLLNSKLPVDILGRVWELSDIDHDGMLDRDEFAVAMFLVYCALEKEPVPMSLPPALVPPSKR

Selected by phage display, active:
PLLTGVSSSTNPFRPQ [GNG5, P63218] confidence 3
HANPSNPFYEALSTPS [LMTK3, Q96Q04] confidence 4
DSASSNPFALPNSVTP [WDR59, Q6PJI9] confidence 3
VQEQFGGNPFATATTD [UBQLN3, Q9H347] confidence 4
NPFLTGLSAPSPTNPF [EPN3, Q9H201] confidence 3
TQAPPLHTATTNPFLT [MLLT10, P55197] confidence 4
NPFNTPHLQLVHDGLG [SLC25A3, Q00325] confidence 2
YSNNPFWNGVQTNPFL [SH3BP4, Q9P0V3] confidence 2
MQDPFGGNPFTALLAG [UBQLNL, Q8IYU4] confidence 3
AAGPSVASSTNPFQTN confidence 3
QIMENPFVQSMLSNPD [UBQLN1, Q9UMX0] confidence 3
NPFLPSDSSKTSELHS [KIAA1549, Q9HCM3] confidence 2
PLSPGNPFSPGTPISP [WNK4, Q96J92] confidence 3
NPFWNVSTQPQQLPRP confidence 4
LMNFLGDSNPFNLLRM [BCL11B, Q9C0K0] confidence 2
SAVSSVVNKFNPFDLI [PCLO, Q9Y6V0] confidence 3
NPFTPDSLLLHSSGQA [WEE1, P30291] confidence 4
TPFGQVAAAGVSSNPF confidence 3
TPSEADRWLEEVSKSV [NUMB, P49757] confidence 3
YPDRVTQNPFIPTFGD [GRIN2B, Q13224] confidence 3
YTNPFSDNHQSPFLEG [PRUNE2, Q8WUY3] confidence 2
NPFNEEPAETVSSSDT [PLEKHM2, Q8IWE5] confidence 2
NPFEDDFGAPKVGVAA [PYGO2, Q9BRQ0] confidence 2
SSEVNIVNPFALESTI [SLC1A1, P43005] confidence 2

biological target: CRK 124-198, P46108
Sequence (P46108 124-198): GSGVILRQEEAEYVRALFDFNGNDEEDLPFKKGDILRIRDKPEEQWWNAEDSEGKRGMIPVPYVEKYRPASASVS

Selected by phage display, active:
PLPPPKEVINGNIKTV [EIF3G, O75821] confidence 3
NDNSEYVPMLPGKFLG [IRS4, O14654] confidence 3
TPVAIATQLPPKVSAA [EP400, Q96L91] confidence 2
NVLNESPVQLPPLPPR [SCIMP, Q6UWF3] confidence 3
VELAPILPAKKQGGRP [NPM3, O75607] confidence 4
SSSAHLPPKDRPVTVF [MYO9A, B2RTY4] confidence 2
LKAIPASSSAPPLPPK [FAM110B, Q8TC76] confidence 4
TPPPPSMPHKERYFDR [ADD3, Q9UEY8] confidence 2
PPLPEKFVVKGVVDRF [SNX30, Q5VWJ9] confidence 3
ESVAYHAQNNPPVPPK [ADNP, Q9H2P0] confidence 2
DDTVEMPLPKKLKSVT [TPR, P12270] confidence 2
FPPLPEKAAALESAQE [HDLBP, Q00341] confidence 3
MLGPAIPPKATPEPAI [C6orf132, Q5T0Z8] confidence 3
FSMQEPMVPAKLGTQA [PPFIA4, O75335] confidence 3
IPASPGQAAPLLPKKG [NUAK2, Q9H093] confidence 2
GPRLPPRQPTVASPAE [SATB1, Q01826] confidence 2
KPMLPAKFGQPQGSPA [SIM2, Q14190] confidence 2
GVPALPVKNLNGTGPV [DTX1, Q86Y01] confidence 3
APPLPPREPPSKAAQE [ZNF516, Q92618] confidence 2
SSALAATLPTLPAKVY [NCF4, Q15080] confidence 2
VQDIQPALPTKGEVLL [IVL, P07476] confidence 4
PSAPQLPPRDSPRALM [PPARGC1B, Q86YN6] confidence 2
PPEPLLPLKAPATQPH confidence 2
LMDISPFLPEKGLPST [MTCL1, Q9Y4B5] confidence 3
SSSPQLPPKPSIDLTV [CTTNBP2, Q8WZ74] confidence 2
ADLPPKLQKMAGGAAR [KCNJ3, P48549] confidence 4
NTQPPLPFKEAHVSGH [ZNF804A, Q7Z570] confidence 4
PQLLPKTSPQSAPPSS [FAM205A, Q6ZU69] confidence 4
PHSSPPPLPAKASRQL [PHLDB1, Q86UU1] confidence 3
ELWKVPLPPKNITAPS [TNRC6A, Q8NDV7] confidence 3
TQPPPHLPTKLVIRHG [BICRA, Q9NZM4] confidence 3
PRPPELPQKRLKTLDA [WDR83, Q9BRX9] confidence 4
SQEALPPKKRDLPVTS [ATXN1L, P0C7T5] confidence 3
SMELLPPELPPRIPIE [SH2B1, Q9NRF2] confidence 4
PTLPPKGLAGPPASPG [KIAA1522, Q9P206] confidence 3
ELPVSPEIPPRKSQYL [IL31RA, Q8NI17] confidence 2
PGLQAPPLPPRVGLPT [VPS37B, Q9H9H4] confidence 4
IEAKDLPAKKKYLAEL [DAB2IP, Q5VWQ8] confidence 2
